Reference: PubChem BioAssay (EPA / NIEHS)
Calls of active or inactive are those of the source. Rule for the calls: active = hit-call score of the fitted dose curve at least 0.9, where 1 is the maximum; inactive = score below 0.9.

Legend:
[1] = ATG_CRE_CIS: Attagene CIS-FACTORIAL HepG2 Assay for human cAMP Responsive Element (CRE) binding protein 3 (AID 2282926); conditions: HepG2 CRE cis-reporter, Attagene multiplexed mRNA; actives raise or lower the signal
Procedure, shortened: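 HepG2 cells transiently transfected with a multiplexed reporter library (CRE-driven unit among them) were dosed for 24 h. Reporter mRNA was quantified by RT-PCR, fluorescent labelling, HpaI digestion and capillary electrophoresis, with bidirectional fitting against DMSO baseline.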

[2] = target: CCAAT/enhancer-binding protein beta (Homo sapiens) (UniProt P17676); assay: ATG_C_EBP_CIS: Attagene CIS-FACTORIAL HepG2 Assay for human CCAAT/Enhancer Binding Protein (C/EBP) beta (AID 2282927); conditions: HepG2 Attagene cis-factorial transcription factor reporter; actives raise or lower the signal
Procedure, shortened: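 Changes in reporter mRNA, rather than exogenous chimeric receptor activity, reflect native C/EBP signalling in transfected HepG2 cells dosed for 24 h; transcripts are detected by RT-PCR and capillary electrophoresis.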

[3] = ATG_CMV_CIS: Attagene CIS-FACTORIAL HepG2 Assay for human CMV (Internal Marker) (AID 2282928); conditions: HepG2 CMV promoter reporter, transcription factor profiling; actives raise or lower the signal;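 note: endpoint acts as a background internal control marker rather than a target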
Procedure, shortened: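 Cell system: HepG2, transiently transfected multiple reporter units under cis promoters. Exposure: 24 h. Detection: RT-PCR, FAM labeling, HpaI digestion, capillary electrophoresis. Analysis: bidirectional, DMSO baseline.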

[4] = ATG_DR4_LXR_CIS: Attagene CIS-FACTORIAL HepG2 Assay for human Liver X Receptor (LXR), DR4 submotif (AID 2282929); conditions: HepG2 Attagene DR4 cis-reporter, mRNA transcription; actives raise or lower the signal
Procedure, shortened: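 After transient transfection with multiplexed cis-promoter reporter units, HepG2 cells received test chemicals for 24 h. Reporter mRNA induction, detected by fluorescence after RT-PCR and capillary electrophoresis, was scored relative to DMSO.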

[5] = target: Aryl hydrocarbon receptor (Homo sapiens) (UniProt P35869); assay: ATG_Ahr_CIS: Attagene CIS-FACTORIAL HepG2 Assay for human Aryl Hydrocarbon Receptor (Ahr) (AID 2282930); conditions: HepG2 AhR cis-factorial reporter transcription; actives raise or lower the signal
Procedure, shortened: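 HepG2, transient MRTU (cis) transfection, 24 h exposure. RNA → cDNA → PCR → 6-FAM primer extension → HpaI 2 h 37 C → CE. Fit: bidirectional, DMSO baseline.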

[6] = ATG_AP_1_CIS: Attagene CIS-FACTORIAL HepG2 Assay for human Activator Protein 1 (AP-1) (AID 2282931); conditions: HepG2 Attagene cis-factorial AP-1 reporter mRNA; actives raise or lower the signal
Procedure, shortened: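 After 24 h incubation with test chemical, RNA from transfected HepG2 cells was reverse-transcribed, amplified, fluorescently labelled and digested before capillary electrophoresis. Reporters were driven by cis-regulatory promoters; activity fitted bidirectionally versus DMSO.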

[7] = ATG_AP_2_CIS: Attagene CIS-FACTORIAL HepG2 Assay for human Activator Protein 2 (AP-2) (AID 2282932); conditions: HepG2 AP-2 cis-reporter, Attagene transcription factor profiling; actives raise or lower the signal
Procedure, shortened: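 Step one: transient transfection of HepG2 with reporter transcription units. Step two: 24 h chemical exposure. Step three: RNA extraction, RT-PCR, labelled fragment analysis by capillary electrophoresis; DMSO serves as baseline.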

[8] = ATG_BRE_CIS: Attagene CIS-FACTORIAL HepG2 Assay for human Bone Morphogenetic Protein (BMP) Response Element (BRE) (AID 2282933); conditions: HepG2 BMP response element reporter, Attagene transcription factor profiling; actives raise or lower the signal
Procedure, shortened: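 Multiplexed cis-reporter assay, HepG2, 24 h exposure. mRNA from reporter units quantified via RT-PCR/CE; DMSO baseline; bidirectional curve fit.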

[9] = target: Transcription factor E2F1 (Homo sapiens) (UniProt Q01094); assay: ATG_E2F_CIS: Attagene CIS-FACTORIAL HepG2 Assay for human E2F Transcription Factor 1 (AID 2282935); conditions: HepG2 Attagene cis-reporter, E2F reporter RNA transcripts; actives raise or lower the signal
Procedure, shortened: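 Total RNA from 24 h-treated, reporter-transfected HepG2 cells undergoes DNase I treatment, oligo(dT) reverse transcription, PCR and 6-FAM primer extension before capillary electrophoresis.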

[10] = ATG_E_Box_CIS: Attagene CIS-FACTORIAL HepG2 Assay for human Enhancer Box (E-box) (AID 2282936); conditions: HepG2 E-box cis-reporter transcription, actives raise or lower the signal
Procedure, shortened: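 DMSO served as negative control and baseline for bidirectional fitting. Human hepatoma HepG2 cells, transiently transfected with cis-reporter constructs, were dosed 24 h; reporter mRNA read by RT-PCR and capillary electrophoresis.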

[11] = ATG_M_61_CIS: Attagene CIS-FACTORIAL HepG2 Assay for M61 Transcription Factor (Internal Marker) (AID 2282937); conditions: HepG2 Attagene CIS-FACTORIAL M61 internal marker reporter; actives raise or lower the signal
Procedure, shortened: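 Using transiently transfected HepG2 liver cells, reporter transcript levels were assessed 24 h post-dosing by RT-PCR and capillary electrophoresis. Changes in either direction were fitted relative to DMSO controls.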

[12] = ATG_EGR_CIS: Attagene CIS-FACTORIAL HepG2 Assay for human Early Growth Response 1 (EGR1) (AID 2282938); conditions: HepG2 Attagene CIS-FACTORIAL EGR reporter mRNA; actives raise or lower the signal
Procedure, shortened: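 Fluorescent capillary-electrophoresis signal of reporter cDNA fragments serves as read-out. HepG2 cells bear transiently transfected cis-promoter reporter units and are exposed 24 h; gain- or loss-of-signal is fitted against DMSO.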

[13] = ATG_M_19_CIS: Attagene CIS-FACTORIAL HepG2 Assay for M19 Transcription Factor (Internal Marker) (AID 2282939); conditions: HepG2 Attagene CIS-FACTORIAL M19 internal marker reporter; actives raise or lower the signal
Procedure, shortened: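 Signals come from fluorescence of labelled reporter-specific PCR fragments resolved by capillary electrophoresis, following 24 h treatment of HepG2 cells transfected with cis-promoter reporter units; activity was fitted in both directions relative to DMSO.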

[14] = ATG_ERE_CIS: Attagene CIS-FACTORIAL HepG2 Assay for Estrogen Response Element (ERE) (AID 2282940); conditions: HepG2 ERE cis-reporter, Attagene RNA transcript; actives raise or lower the signal
Procedure, shortened: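 Fluorescence of capillary-separated, FAM-labelled reporter cDNA fragments indicates reporter mRNA levels in HepG2 cells exposed to chemicals for 24 h. Transient transfection with cis-regulated units; data fitted in both directions against DMSO.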

[15] = ATG_FoxO_CIS: Attagene CIS-FACTORIAL HepG2 Assay for human Forkhead box O (FoxO) (AID 2282943); conditions: HepG2 Attagene cis-reporter, FoxO element, mRNA; actives raise or lower the signal
Procedure, shortened: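 Human hepatoma HepG2 cells carry transiently introduced reporter transcription units controlled by cis promoter elements. Chemical treatment lasted 24 h, and mRNA signal was compared with DMSO.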

[16] = ATG_GATA_CIS: Attagene CIS-FACTORIAL HepG2 Assay for human GATA Binding Protein (AID 2282944); conditions: HepG2 GATA cis-element reporter, Attagene multiplex mRNA; actives raise or lower the signal
Procedure, shortened: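 After transfecting HepG2 cells with multiple cis-regulated reporter units, chemicals are dosed for 24 h; isolated RNA undergoes RT-PCR and fluorescent labeling before capillary electrophoresis, with activity expressed against DMSO.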

[17] = ATG_GLI_CIS: Attagene CIS-FACTORIAL HepG2 Assay for human Zinc Finger Protein GLI1 (AID 2282945); conditions: HepG2, Attagene cis-factorial reporter mRNA, GLI element; actives raise or lower the signal
Procedure, shortened: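 Bidirectional curve fits relative to DMSO, using reporter mRNA levels from RT-PCR plus capillary electrophoresis. Cells were HepG2 transiently carrying cis-regulated reporter constructs, harvested 24 h after dosing.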

[18] = ATG_Ets_CIS: Attagene CIS-FACTORIAL HepG2 Assay for human Erythroblast Transformation Specific (ETS) (AID 2282941); conditions: HepG2 ETS cis-reporter transcription, actives raise or lower the signal
Procedure, shortened: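 After transient cis-reporter transfection, HepG2 cells receive test chemical for 24 h. Reporter mRNA levels, measured by RT-PCR and capillary electrophoresis fluorescence, are analysed bidirectionally relative to the DMSO baseline.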

[19] = target: Hepatocyte nuclear factor 3-beta (Homo sapiens) (UniProt Q9Y261); assay: ATG_FoxA2_CIS: Attagene CIS-FACTORIAL HepG2 Assay for human Forkhead box A2 (FOXA2) (AID 2282942); conditions: HepG2 cis-reporter transcription factor activity, 24 h; actives raise or lower the signal
Procedure, shortened: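 Fluorescence signal of reporter cDNA fragments, separated by capillary electrophoresis, reflects endogenous transcription factor activity in transfected HepG2 after 24 h. Both increases and decreases fitted against DMSO.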

Measured: AC50

Chain of Transcription factor E2F1 (Homo sapiens) (Q01094 whole entry, looked up): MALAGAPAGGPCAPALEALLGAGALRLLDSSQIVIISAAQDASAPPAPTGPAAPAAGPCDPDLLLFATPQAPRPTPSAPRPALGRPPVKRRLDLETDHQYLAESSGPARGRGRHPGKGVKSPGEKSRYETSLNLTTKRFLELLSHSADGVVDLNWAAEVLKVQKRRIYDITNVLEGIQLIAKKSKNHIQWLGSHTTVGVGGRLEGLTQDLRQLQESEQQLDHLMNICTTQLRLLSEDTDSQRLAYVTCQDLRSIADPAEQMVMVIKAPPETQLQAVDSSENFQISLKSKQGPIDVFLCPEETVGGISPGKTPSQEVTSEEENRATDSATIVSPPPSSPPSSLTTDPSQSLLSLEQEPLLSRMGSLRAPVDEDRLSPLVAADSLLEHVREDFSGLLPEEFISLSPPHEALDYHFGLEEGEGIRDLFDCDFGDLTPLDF
Chain of Hepatocyte nuclear factor 3-beta (Homo sapiens) (Q9Y261 whole entry, looked up, the tested form may be a part): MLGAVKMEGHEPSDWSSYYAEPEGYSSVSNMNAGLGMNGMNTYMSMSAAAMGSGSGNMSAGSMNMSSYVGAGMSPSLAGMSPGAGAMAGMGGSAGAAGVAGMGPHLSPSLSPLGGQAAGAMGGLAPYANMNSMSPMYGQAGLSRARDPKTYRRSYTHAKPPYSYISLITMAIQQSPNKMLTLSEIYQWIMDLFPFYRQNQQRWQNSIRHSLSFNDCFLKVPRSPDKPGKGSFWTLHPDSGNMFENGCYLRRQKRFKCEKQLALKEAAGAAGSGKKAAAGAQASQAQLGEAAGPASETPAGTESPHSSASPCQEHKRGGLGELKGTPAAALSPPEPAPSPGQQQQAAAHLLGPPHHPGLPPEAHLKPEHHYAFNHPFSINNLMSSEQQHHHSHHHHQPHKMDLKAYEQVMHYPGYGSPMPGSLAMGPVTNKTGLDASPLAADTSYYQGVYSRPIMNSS
Chain of Aryl hydrocarbon receptor (Homo sapiens) (P35869 whole entry, looked up): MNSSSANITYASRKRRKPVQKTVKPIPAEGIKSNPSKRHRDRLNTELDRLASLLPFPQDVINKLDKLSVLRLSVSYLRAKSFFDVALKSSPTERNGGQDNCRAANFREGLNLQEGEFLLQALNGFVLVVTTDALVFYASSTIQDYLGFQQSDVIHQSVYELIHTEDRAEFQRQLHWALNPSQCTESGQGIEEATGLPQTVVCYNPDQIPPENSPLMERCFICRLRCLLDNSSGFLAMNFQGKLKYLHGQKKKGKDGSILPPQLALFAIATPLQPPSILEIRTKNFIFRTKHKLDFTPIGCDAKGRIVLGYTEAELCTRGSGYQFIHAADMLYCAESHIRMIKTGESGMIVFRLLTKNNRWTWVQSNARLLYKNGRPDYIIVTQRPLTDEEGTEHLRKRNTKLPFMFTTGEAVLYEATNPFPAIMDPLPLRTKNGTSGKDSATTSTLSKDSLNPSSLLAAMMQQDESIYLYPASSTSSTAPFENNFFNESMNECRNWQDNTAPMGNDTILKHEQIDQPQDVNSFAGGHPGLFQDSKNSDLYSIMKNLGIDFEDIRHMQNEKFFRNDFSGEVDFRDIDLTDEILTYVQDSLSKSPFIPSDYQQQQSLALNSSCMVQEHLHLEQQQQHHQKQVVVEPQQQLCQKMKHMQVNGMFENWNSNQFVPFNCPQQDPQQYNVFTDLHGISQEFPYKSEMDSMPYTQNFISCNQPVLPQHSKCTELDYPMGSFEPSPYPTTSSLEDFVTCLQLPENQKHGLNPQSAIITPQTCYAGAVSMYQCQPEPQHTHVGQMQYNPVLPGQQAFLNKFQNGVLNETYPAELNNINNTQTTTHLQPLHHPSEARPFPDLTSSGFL
Chain of CCAAT/enhancer-binding protein beta (Homo sapiens) (P17676 whole entry, looked up): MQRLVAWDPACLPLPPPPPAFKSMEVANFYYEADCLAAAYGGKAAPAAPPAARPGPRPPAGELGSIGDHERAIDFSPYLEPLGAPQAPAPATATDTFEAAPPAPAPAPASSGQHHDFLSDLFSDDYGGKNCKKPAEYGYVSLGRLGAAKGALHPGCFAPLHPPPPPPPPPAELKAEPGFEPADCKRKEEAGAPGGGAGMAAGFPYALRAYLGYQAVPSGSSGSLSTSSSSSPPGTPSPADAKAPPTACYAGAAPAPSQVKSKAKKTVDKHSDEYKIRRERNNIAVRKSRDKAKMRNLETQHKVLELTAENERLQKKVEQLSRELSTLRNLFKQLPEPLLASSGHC

c1ccc2c(c1)c1cccc3ccc4cccc2c4c31
not listed: [18] | [19]
inactive: all other assays above

O=C(O)c1cccc([N+](=O)[O-])c1
not listed: [13] | [14] | [17]
inactive: all other assays above

CCCCCC(=O)OCCc1ccccc1
not listed: [18]
inactive: all other assays above

C=CCOC(=O)CCC1CCCCC1
not listed: [14]
inactive: all other assays above

Cc1c(N(C)C)c(=O)n(-c2ccccc2)n1C
active: [5] 64.9 µM
not listed: [18]
inactive: all other assays above

O=CCCc1ccccc1
not listed: [14] | [17]
inactive: all other assays above

O=C(O)c1ccc(C(=O)O)cc1
not listed: [14] | [17]
inactive: all other assays above

CCCCCCCCCCCCSC
active: [3] 100 µM
not listed: [14]
inactive: all other assays above
